High-throughput results: PubChem BioAssay, National Center for Advancing Translational Sciences (NCATS)
ASM inhibitor: Inhibitors of Secretory Acid Sphingomyelinase (S-ASM): qHTS; Sphingomyelin phosphodiesterase (Homo sapiens), P17405; placental ASM, HMU-PC fluorogenic substrate, 60 min; 0.006% of 340,000 active; Potency, µM (series often up to 57.5 µM), most hits filed as inhibitors; AID 504937, 2011
Target sequence (P17405 47-631 limits assumed): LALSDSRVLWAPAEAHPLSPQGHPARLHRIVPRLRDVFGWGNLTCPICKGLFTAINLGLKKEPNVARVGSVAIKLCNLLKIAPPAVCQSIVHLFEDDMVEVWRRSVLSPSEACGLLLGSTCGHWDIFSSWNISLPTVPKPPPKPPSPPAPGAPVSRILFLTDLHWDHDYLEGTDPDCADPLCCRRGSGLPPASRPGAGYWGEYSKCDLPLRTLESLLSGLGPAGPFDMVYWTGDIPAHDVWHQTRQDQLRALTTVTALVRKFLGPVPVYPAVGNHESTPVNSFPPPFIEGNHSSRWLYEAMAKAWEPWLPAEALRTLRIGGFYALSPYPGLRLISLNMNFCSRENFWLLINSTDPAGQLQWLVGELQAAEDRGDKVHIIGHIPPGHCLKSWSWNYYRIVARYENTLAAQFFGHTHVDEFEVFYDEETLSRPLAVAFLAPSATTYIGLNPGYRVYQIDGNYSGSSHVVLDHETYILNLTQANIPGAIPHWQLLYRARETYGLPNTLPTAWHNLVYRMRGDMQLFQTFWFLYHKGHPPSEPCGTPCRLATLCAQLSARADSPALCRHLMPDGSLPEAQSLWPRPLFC
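Human placenta-derived ASM enzyme was preincubated with compound for 10 minutes at room temperature, then given fluorogenic substrate HMU-PC0 (9 uM final) for 60 minutes at 37 °C; a pH 10 stop preceded fluorescence reading at Ex 386/Em 447 nm.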
HepG2 tox: qHTS for Inhibitors of TGF-b: Cytotox Counterscreen; Potency, µM (doses to about 46.1 µM), hits mostly cytotoxic; HepG2 CAGA-GFP viability, ATP luminescence, 18 h; AID 588856, 2011; 0.76% of 410,000 active
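HepG2 CAGA-GFP cells (1000/well, DMEM with 1% FBS) received compound, then TGF-beta at 500 pg/mL final, and were incubated 18 hours at 37 degrees C. Viability was read by CellTiter-Glo luminescence. Media-only wells were set as complete cell-killing and DMSO as no toxicity.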
TGFb inhibitor: qHTS for Inhibitors of TGF-b; HepG2 CAGA-GFP TGF-b/SMAD3 reporter, GFP fluorescence, 18 h; TGF-beta stimulated, 500 pg/mL final; Potency, µM (doses to about 46.1 µM), usual class: inhibitors; 1.2% of 410,000 active; note: nearly all actives have a fitted effect of over 65% in size
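Inhibition of TGF-beta-driven CAGA-GFP reporter expression in HEPG2 cells is measured by cellular GFP fluorescence after 18 h stimulation with 500 pg/mL recombinant TGF-beta in 1% FBS medium at 37 degrees C.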
TDP1 cell CPT: qHTS for Inhibitors of human tyrosyl-DNA phosphodiesterase 1 (TDP1): qHTS in cells in presence of CPT | chicken DT40 Tdp1-/-;hTDP1 cells + 20 nM CPT, ATP luminescence, 48 h | Potency, µM (doses to about 46.2 µM), most hits filed as inhibitors | 12% of 420,000 active; note: nearly all actives have a fitted effect of over 55% in size
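Chicken DT40 Tdp1-/- cells stably complemented with human TDP1 were seeded at 400 cells/well in medium containing 20 nM camptothecin, exposed to pin-transferred compounds, and grown at 37 °C for at least 48 hr. Viability was read as ATP luminescence.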
TDP1 cell noCPT: qHTS for Inhibitors of human tyrosyl-DNA phosphodiesterase 1 (TDP1): qHTS in cells in absence of CPT. DT40 Tdp1-/- hTDP1 cells, no CPT, ATP luminescence, 48 h. Potency, µM (titrated, usually from 46.2 µM), usual class: inhibitors. 15% of 420,000 active; note: nearly all actives have a fitted effect of over 55% in size
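Chicken DT40 Tdp1-/- cells stably complemented with human TDP1 were seeded at 400 cells/well with DMSO in place of 20 nM camptothecin. After compound pinning, cells grew at least 48 hr at 37 °C; viability read by CellTiter-Glo luminescence.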
IL-1B inflam inh: qHTS for Inhibitors of Inflammasome Signaling: IL-1-beta AlphaLISA Primary Screen. THP-1 LPS/ATP IL-1B secretion, AlphaLISA, 16 h; stronger effect = lower value. activity change, % at 57.5 µM. AID 743279, 2014. 4.7% of 360,000 active; in the data active = activity change below about -50%; inconclusive = mostly about -30% to -49%
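THP-1 cells pretreated 1 hr with compounds (up to 57.5 uM final), then stimulated with LPS (250 ng/mL final) plus ATP (1.25 mM final); secreted IL-1B measured by AlphaLISA after 16 hr, decreased signal indicating inhibition.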
Large screens that a line does not name were inactive. The list is not random: actives were taken first. Their share in the collection is about 19%. Unless noted, calls come from the whole dose curve; as a rule, active = well fitted curve in the direction sought with a large enough effect; inconclusive = small, poorly fitted or top-dose-only effect, or another doubt; inactive = no such curve, though single readings can be large; an effect the other way counts as inactive or inconclusive.

Nc1ccc2c(c1)C(=O)C(=O)c1ccccc1-2	HepG2 tox 4µM, TGFb inhibitor inconclusive, TDP1 cell CPT 0.65µM, TDP1 cell noCPT 0.92µM, IL-1B inflam inh -122
O=C(NCc1cccs1)c1csc([C@@H]2C[C@H](O)[C@@H](CO)O2)n1	none (no result: ASM inhibitor)
COc1ccc(NS(=O)(=O)c2cccc(C(=O)NNC(=O)c3ccc(Br)o3)c2)cc1	TGFb inhibitor inconclusive, TDP1 cell noCPT 5.8µM
COc1cccc2c1cc1c(=O)n(CC(=O)O)nc(C)n12	TGFb inhibitor inconclusive (no result: ASM inhibitor, IL-1B inflam inh)
CC(NC(=O)COC(=O)C12CC3CC(CC(Br)(C3)C1)C2)c1ccccc1 (stereo not given)	none
CCOC(=O)c1ccccc1NC(=O)COC(=O)c1ccc(C)c(S(=O)(=O)N2CCOCC2)c1	none
O=C(NCc1ccccc1F)c1cc2ccccn2n1	TDP1 cell noCPT inconclusive (no result: ASM inhibitor, IL-1B inflam inh)
CC(C)[C@H]1CN=C2N(CCNC(=O)CCC3CCCCC3)[C@H](Cc3ccc(O)cc3)CN21	TDP1 cell CPT 13µM, TDP1 cell noCPT 8.2µM
CCCC(=O)NC(c1ccc(N(C)C)cc1)c1ccc2cccnc2c1O (stereo not given)	TGFb inhibitor 2.5µM, TDP1 cell CPT 0.65µM, TDP1 cell noCPT 0.92µM
Cc1nnc(SCC(=O)Nc2ccccc2)c2ccccc12	TDP1 cell noCPT inconclusive, IL-1B inflam inh -101.8
CC(=NO)C1CCC2C3CCC4=CC(=NO)CCC4(C)C3C(O)CC12C (stereo not given)	TDP1 cell CPT 13µM, TDP1 cell noCPT 16µM
CCCNC(=O)CSc1nc2nc(C)c(Cc3ccccc3Cl)c(C)n2n1	TDP1 cell CPT inconclusive, TDP1 cell noCPT inconclusive (no result: ASM inhibitor, IL-1B inflam inh)
Cc1cc(C)cc(NC(=O)Cn2c(-c3cncs3)nc3ccccc32)c1	TGFb inhibitor inconclusive, TDP1 cell CPT inconclusive, TDP1 cell noCPT 21µM (no result: ASM inhibitor, IL-1B inflam inh)
Cc1cccc(C(=O)N2CCC(=O)N(C(COCc3ccc(Cl)cc3)Cc3ccccc3)CC2)c1 (stereo not given)	TGFb inhibitor inconclusive, TDP1 cell CPT 20.6µM, TDP1 cell noCPT 20.6µM
COc1ccccc1CNC(=O)Cn1c(=O)nc(-c2ccccc2F)c2cc(Cl)ccc21	TDP1 cell CPT inconclusive, TDP1 cell noCPT 6.51µM (no result: ASM inhibitor, IL-1B inflam inh)
CC(Sc1nc2ccccc2c(=O)n1C)C(=O)Nc1ccc2c(c1)OCCO2 (stereo not given)	TDP1 cell CPT 8.2µM, TDP1 cell noCPT 4.1µM
Nc1cccc(-c2nc3ccc(C(=O)c4ccccc4)cc3[nH]2)c1	TGFb inhibitor inconclusive, TDP1 cell CPT 0.73µM, TDP1 cell noCPT 0.82µM
Cc1cc(C(=O)Nc2ccccc2-c2nc(CNC(=O)c3cc4ccccc4cn3)c(C)o2)c(C)o1	none (no result: ASM inhibitor, HepG2 tox, TGFb inhibitor, IL-1B inflam inh)
Cc1cc(C)c2oc(-c3cccc(NC(=O)c4cc5ccccc5o4)c3)nc2c1	TDP1 cell CPT inconclusive, TDP1 cell noCPT inconclusive (no result: ASM inhibitor, IL-1B inflam inh)
COc1ccc(OC)c(C(C)NC(=O)Nc2ccccc2)c1 (stereo not given)	none
COc1ccc(Br)cc1CNC(=O)c1cc2ccccn2n1	TDP1 cell CPT 16µM, TDP1 cell noCPT inconclusive (no result: ASM inhibitor, IL-1B inflam inh)
COc1cccc(CNC(=O)Nc2cn(CC(C)C)c(=O)c3ccccc23)c1	TDP1 cell noCPT inconclusive (no result: ASM inhibitor, IL-1B inflam inh)
COc1ccc([C@H]2CC(=O)C=C(c3ccccc3Oc3ccccc3)C2)cc1	TDP1 cell CPT inconclusive, TDP1 cell noCPT inconclusive
Cc1ccccc1NC(=O)CSc1nnc(C)c2ccccc12	IL-1B inflam inh -68.7
